The panel holds about 79,000 compounds, 15% with a hit somewhere; the sample as a whole holds those more often. Activity calls are given as the source filed them. No stated cut-off is given here; in the data, active means growth inhibition above about 70%; inactive means the rest.
Legend:
[1] = NCI Yeast Anticancer Drug Screen. Data for the rad50 strain (AID 155);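 further: 0% = growth of vehicle-only cultures of the same strain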; details: S. cerevisiae rad50 strain growth inhibition; at 50.0 µM; active compounds read high
Outline: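 Readout: growth inhibition relative to vehicle-treated cultures. Compound exposure was carried out in a genetically defined yeast strain deficient in DNA damage repair.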

[2] = NCI Yeast Anticancer Drug Screen. Data for the mec2-1 strain (AID 157); details: S. cerevisiae mec2-1 strain, at 50.0 µM, active compounds read high
Outline: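 Test agents were screened against the mec2-1 yeast strain, with defined DNA repair or cell cycle alteration. Growth was scored as inhibition against vehicle-only controls.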

[3] = NCI Yeast Anticancer Drug Screen. Data for the sgs1 mgt1 strain (AID 161);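 further: 0% = growth of cultures given vehicle only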; details: S. cerevisiae sgs1 mgt1 strain, at 50.0 µM, active compounds read high
Outline: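 Read-out: growth inhibition vs vehicle controls. Cells: mutant yeast strain deficient in DNA damage repair.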

[4] = NCI Yeast Anticancer Drug Screen. Data for the cln2 rad14 strain (AID 165);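 further: 0% = growth equal to vehicle treated cultures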; details: S. cerevisiae cln2 rad14 strain, at 50.0 µM, active compounds read high
Outline: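 Growth of compound-exposed yeast (cln2 rad14 genotype) measured and expressed as inhibition relative to vehicle.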

[5] = NCI Yeast Anticancer Drug Screen. Data for the bub3 strain (AID 167); details: S. cerevisiae bub3 mutant strain, at 50.0 µM, active compounds read high
Outline: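 Readout: yeast growth inhibition, expressed relative to vehicle-only wells. The test organism is a mutant strain from a panel with lesions in DNA repair or checkpoint genes.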

[6] = NCI Yeast Anticancer Drug Screen. Data for the mlh1 rad18 strain (AID 175); details: S. cerevisiae mlh1 rad18 strain growth inhibition; at 50.0 µM; active compounds read high
Outline: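 In this whole-cell yeast screen, a strain with altered DNA damage repair is challenged with compound, and its growth is measured against matched vehicle-treated controls.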

Measured: growth inhibition

COc1ccc(-c2nnc(-c3nsc4ccccc34)o2)cc1
inactive: [1] -12.8% | [2] -31.9% | [3] -21.5% | [4] -2.5% | [5] 18.5% | [6] -14.1%

COc1ccc(Cl)cc1NC(=O)O/N=C(\Cl)C(C)C
inactive: [1] -3.65% | [2] 7.55% | [3] 10.9% | [4] 16.2% | [5] 24.9% | [6] -74.3%

CCCCNCCS
inactive: [1] 14.1% | [2] -14.6% | [3] 2.7% | [4] 6.9% | [5] -8.55% | [6] 8.5%

COc1ccc(-c2cc(C(O)C3CCCCN3)c3ccccc3n2)cc1 (stereo unspecified)
inactive: [1] 4.15% | [2] -42% | [3] -20.9% | [4] 11.7% | [5] -31.1% | [6] -10.1%

CCN(CC)CCSCCSCCN(CC)CC
inactive: [1] -24.7% | [2] -1.55% | [3] -3.05% | [4] -39% | [5] 8.65% | [6] -10.3%

CNc1ccc(O)cc1
inactive: [1] 3.6% | [2] 6.9% | [3] 5.75% | [4] -24.4% | [5] -0.05% | [6] 15.4%

COCCCNC1=C(C#N)C(=O)NC(c2cccs2)S1 (stereo unspecified)
inactive: [1] 2% | [2] 0.15% | [3] 3.45% | [4] 1.25% | [5] 5.3% | [6] -34.8%

Cc1c(C)c(C)c2cc3c(C)c(C)c(C)c(C)c3cc2c1C
inactive: [1] -4.55% | [2] -1.9% | [3] -8.5% | [4] -2.35% | [5] 6.45% | [6] -11.6%

O=C(O)Cn1ccc(=O)c2ccc([N+](=O)[O-])cc21
inactive: [1] 35.7% | [2] 15.2% | [3] 13.7% | [4] 26.9% | [5] 23.8% | [6] -47.5%

C/C(=N\NC(=S)N1CCC(C2CCN(C(=S)N/N=C(\C)c3ccccn3)CC2)CC1)c1ccccn1
inactive: [1] 32.4% | [2] 15.5% | [3] 60.1% | [4] 45.2% | [5] 63.9% | [6] -27.4%

Nc1ccc2ccc(NS(=O)(=O)N3CCCCC3)cc2c1
inactive: [1] 31.8% | [2] 46.9% | [3] 43.1% | [4] 52.6% | [5] 18.5% | [6] 50.9%

Cc1ccc2nc(C)cc(N=[N+]=[N-])c2c1
inactive: [1] -35.6% | [2] -21.8% | [3] -17.1% | [4] -58.9% | [5] -2.2% | [6] -11.5%

c1ccc(CNCc2ccccc2)cc1
inactive: [1] -2.65% | [2] 3.8% | [3] -37.8% | [4] -35.1% | [5] 18.6% | [6] 1.05%

C/C(=N\NC(=O)c1ccncc1)c1ccc(Cl)cc1Cl
inactive: [1] 5.85% | [2] 7.15% | [3] 0.55% | [4] 1.95% | [5] 4.65% | [6] 8.5%

COc1ccc(/C=C2\CCC(CNc3cc(C)on3)C2=O)cc1 (stereo unspecified)
inactive: [1] 21.5% | [2] -14.6% | [3] 17.1% | [4] 37.1% | [5] 29.1% | [6] -19.4%

CC(C)(C)c1ccc(N)cc1
inactive: [1] -37.7% | [2] -29.8% | [3] -10.9% | [4] -3.45% | [5] -2.65% | [6] -13.5%

CC12CCC(=O)C=C1CCC1C2CCC2(C)C1CCC2(O)C(=O)Cn1c(=O)cc[nH]c1=O (stereo unspecified)
inactive: [1] 10.3% | [2] 4.65% | [3] 1.5% | [4] 14.7% | [5] -2.7% | [6] 11.5%

Cc1cccc(C)c1NC(=S)N(CCC#N)C1CC(C)CC(C)(C)C1 (stereo unspecified)
inactive: [1] 3.45% | [2] 4.35% | [3] 19.6% | [4] -2.8% | [5] 19.9% | [6] -20%

NC(=O)N1CCCCN1C(N)=O
inactive: [1] 9.9% | [2] -7.95% | [3] -1.6% | [4] -55% | [5] 6.75% | [6] -4.65%

CCOC(=O)C[C@@]1(C)C(=O)O[C@H](c2ccccc2)N1C(=O)c1ccccc1
inactive: [1] 13.2% | [2] 6.4% | [3] 14.2% | [4] 29.9% | [5] 11.8% | [6] 15.1%

CCn1c(=O)c(C#N)c2n(CC)c3cc(C)c(C)cc3n2c1=O
inactive: [1] -13.5% | [2] -2.9% | [3] -11% | [4] -24.2% | [5] -31.3% | [6] -20.4%

OC1COC(O)(CNCCc2c[nH]c3ccc(OCc4ccccc4)cc23)C(O)C1O (stereo unspecified)
inactive: [1] -25.5% | [2] 7.25% | [3] -18.2% | [4] -49.7% | [5] -20.7% | [6] 19.1%

CCOC(=O)c1ccc(Nc2nc3ccccc3o2)cc1
inactive: [1] 5% | [2] -7.6% | [3] 9.05% | [4] -14.2% | [5] -0.95% | [6] 1.7%

C(#CCN1CCOCC1)CCCN1CCOCC1
inactive: [1] 1.2% | [2] -38.7% | [3] -2.45% | [4] -17.4% | [5] -15.2% | [6] 10.2%

c1ccc(C2(c3ccccc3)CC([P+](c3ccccc3)(c3ccccc3)c3ccccc3)N=N2)cc1 (stereo unspecified)
active: [1] 99.3% | [2] 99.6% | [3] 99.7% | [4] 99.4% | [5] 97.5% | [6] 99.5%

CN(C)CCC(CCN(C)C)=NO
inactive: [1] -37.2% | [2] -49.1% | [3] 3.4% | [4] 15.5% | [5] -31.4% | [6] -12.1%

O=C(CC1(O)C(=O)Nc2ccc(Br)cc21)c1ccc(Cl)cc1Cl (stereo unspecified)
inactive: [1] 44.9% | [2] 36.7% | [3] 69% | [4] 37% | [5] 48.2% | [6] 33.9%

Nc1cc(=O)n(-c2ccccc2)[nH]1
inactive: [1] -2.05% | [2] -10.6% | [3] -6.8% | [4] -19.9% | [5] -27.9% | [6] 22%

CC(=O)C1=C(c2ccccc2)N(C2OC(CO)C(O)C(O)C2O)C(S)=C(C#N)C1c1ccc(Cl)cc1 (stereo unspecified)
inactive: [1] 42.9% | [2] 23.9% | [3] 10.1% | [4] 29.2% | [5] 25.1% | [6] 49%

Cc1nc(C)c(N2CCN(Cc3ccccc3)CC2)c(=O)[nH]1
inactive: [1] 8.65% | [2] 2.5% | [3] -45.1% | [4] 13% | [5] 17.4% | [6] -52.9%

N=C(N)C(N=Nc1ccccc1)C(=N)N (stereo unspecified)
inactive: [1] -25.4% | [2] -7.45% | [3] -22.1% | [4] -33.5% | [5] -25.5% | [6] -16%

CC(c1ccc(O)cc1)c1cc2c(cc1OCCO)OCO2 (stereo unspecified)
active: [1] 99.3% | [2] 99% | [3] 99.4% | [4] 99.3% | [5] 99.5% | [6] 99.1%

COc1ccc(NC(=O)C2=C(SC)C(C#N)C(=O)N=C2N)cc1 (stereo unspecified)
inactive: [1] -25.1% | [2] -12.5% | [3] 0.2% | [4] 19.7% | [5] -31.4% | [6] 1.3%

O=C1c2cccnc2-c2ncccc21
inactive: [1] 16.3% | [2] 0.55% | [3] -1.35% | [4] 9.8% | [5] 5.4% | [6] 24.1%

CCOP(=O)(O)C(c1ccccc1)c1ccccc1
inactive: [1] -2.45% | [2] 7.5% | [3] 3.5% | [4] -10.7% | [5] 5.3% | [6] 6.85%

CCN(CC)CCNC(=O)c1ccc(NCN2C(=O)NC(c3ccccc3)(c3ccccc3)C2=O)cc1
inactive: [1] -24.1% | [2] 3.4% | [3] 8.45% | [4] 26.3% | [5] 15.7% | [6] 50.8%

COc1cc2c3c(c1)nc(C)n3C(=O)C(c1ccccc1)S2 (stereo unspecified)
inactive: [1] -17.6% | [2] -5.3% | [3] -26.3% | [4] 4.1% | [5] 21.6% | [6] -23.6%

C/C(CC(=O)Nc1ccc(Cl)cc1)=N\NC(N)=S
inactive: [1] -7.95% | [2] -4.65% | [3] 9.6% | [4] 20.4% | [5] -3.75% | [6] -0.6%

Nc1ccc(N)c(C(=O)O)c1
inactive: [1] -9.35% | [2] 15.1% | [3] 1.1% | [4] -2.5% | [5] -12.6% | [6] -8.9%

O=S(=O)(/N=c1/ccc(NS(=O)(=O)c2ccccc2)cn1O)c1ccccc1
inactive: [1] 25.5% | [2] 3.8% | [3] 18.1% | [4] -23% | [5] 10.6% | [6] 14.6%

CCCCCCCCCCCCCCCCCCNC(=O)N(C)Cc1ccccc1
inactive: [1] 17.5% | [2] 1.65% | [3] -0.65% | [4] -4.75% | [5] -1% | [6] -8.05%
